The values below come from PubChem BioAssay (NCATS).

The target of assay [1] is Lysosomal acid glucosylceramidase (Homo sapiens) (UniProt P04062). Description: Glucocerebrosidase-p2 (AID 348; in the data active = potency below about 10 µM; also: potency is read from the fitted curve at half-maximal effect). As to conditions: purified GBA, blue fluorogenic substrate, 40 min. The method, boiled down: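 Normal human glucocerebrosidase (0.2 nM) with blue fluorogenic substrate (80 uM final) in citrate/phosphate pH 5.9 with 10mM sodium taurocholate, 0.01% tween-20; 40 min RT, NaOH/glycine stop; fluorescence Ex 365/Em 440; AC50 from a titration from 0.6 nM upwards.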

Assay [2] in a line: AP1 Signaling Pathway (AID 357).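 Also: ME-180 reporter cells stimulated with EGF at its EC50 level; % is scaled to controls: 0 for no effect and ±100 for the full control effect.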 The following applies: ME-180 AP-1-bla reporter, EGF-induced, beta-lactamase ratio, 5 h; at 7.69 µM (top of the series) unless noted. The procedure, abridged:
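Cells are seeded overnight, exposed to compound titrations and an EC50 level of EGF for 5 hours at 37 °C, then loaded with CCF4 dye for 2.5 hours. Beta-lactamase activity under the AP-1 element is read as a blue/green ratio.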

Assay [3] addresses Cytochrome P450 1A2 (Homo sapiens) (UniProt P05177). Description: p450-cyp1a2 (AID 410; calls by dose curve; also: potency is read from the fitted curve at half-maximal effect;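 as to activity change, negative = inhibition: -100% = full effect of reference inhibitor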). The following applies: recombinant CYP1A2, luciferin-ME demethylation, luminescence; series mostly up to 11.4 µM. The procedure, abridged: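 O-Demethylation of luciferin 6' methyl ether by human CYP1A2 is monitored as luciferase luminescence. Substrate sits at Km (100uM); enzyme is 20nM. Values are scaled to 57 uM furafylline as maximal inhibition.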

Assay [4] in a line: Stat Signaling Pathway (AID 446).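 Also: ME-180 cervical cancer cells given 40 pM IL-6 alongside compound; SIE-controlled beta-lactamase reporter measured as 460/530 nm FRET emission ratio; % is scaled to controls: 0 for no effect and ±100 for the full control effect.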 The following applies: ME-180 (cervical carcinoma) SIE beta-lactamase reporter, IL-6 stimulated, 5 h; at 7.69 µM (top of the series) unless noted. The procedure, abridged: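 Compound effects on IL-6-induced STAT reporter activity were measured in ME-180 cells. After overnight culture, cells were co-treated with 40 pM IL-6 for 5 hrs before beta-lactamase substrate loading at room temperature.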

Assay [5] has as its target Glucocorticoid receptor (Homo sapiens) (UniProt P04150). Description: GR-GFP Redistribution (AID 450;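 active = compounds whose dose series gives a full or clear partial fitted curve of increased nuclear translocation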; also: potency is read from the fitted curve at half-maximal effect). The following applies: U2OS GR-GFP nuclear translocation, laser cytometry, 2 h.
Assay [6] has the same target. Description: GR-EFC Redistribution (AID 451; calls by dose curve; also: potency is read from the fitted curve at half-maximal effect). The following applies: CHO-K1 GR-EFC translocation, beta-gal luminescence, 2 h. The method, boiled down: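 CHO-K1 cells expressing nuclear EA and GR-ED fragments of b-gal; compounds titrated up to 46 uM final, 2 h at 37 C. GR nuclear translocation read as complemented b-gal luminescence after 1 h RT detection.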
Assay [7] addresses Mitogen-activated protein kinase 10 (Mus musculus) (UniProt Q61831). In words: JNK3 AlphaScreen Assay (AID 530).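 Also: kinase came from lysate of stimulated human HepG2 cells; signal reports phosphorylation of biotinylated GST-cJun 1-79 at Ser73 with 10 µM ATP; % is scaled to controls: 0 for no effect and ±100 for the full control effect.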 As to conditions: JNK3 lysate, c-Jun phosphorylation; series mostly up to 57.1 µM. The method, boiled down: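 Activity was read by AlphaScreen after JNK3-containing HepG2 lysate (cytokine pre-activated) phosphorylated biotinylated GST-cJun with 10 uM ATP at room temperature. Phospho-Ser73 cJun antibody with Protein-A acceptor beads provided detection.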
A general note: Bead proximity is the source of the signal in Alpha formats.

For assay [8], the target named is 3',5'-cyclic-AMP phosphodiesterase 4B (Homo sapiens) (UniProt Q07343). Description: qHTS Assay for Inhibitors of PDE-IV (AID 607; active = well fitted activation curve with a large enough effect in the main read-out, with a control signal flat, not every such curve was filed as active; also: % of control where 0% means no effect). The following applies: HEK293 ACTOne CNG channel cells, membrane potential fluorescence; series mostly up to 22.9 µM. The procedure, abridged: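 ACTOne HEK293 cells carry a modified cAMP-gated CNG channel and express endogenous PDE4; plated 1000 cells/well, compounds up to 22.9 uM final. Membrane-potential dye fluorescence (ex 535/em 590) was read; parental cells received 10 uM forskolin + 100 uM RO 20-1724.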
On the technique in general: Quantitative high-throughput screening tests each substance at several concentrations.

In assay [9] the target is Cytochrome P450 2C9 (Homo sapiens) (UniProt P11712). In words: qHTS Assay for Inhibitors and Substrates of Cytochrome P450 2C9 (AID 883; active = well fitted inhibition curve with a large enough effect; also: potency is read from the fitted curve at half-maximal effect; nearly all actives have a fitted effect of over 60% in size). The following applies: recombinant CYP2C9, luciferin-H luminescence, 60 min; series mostly up to 57.1 µM. The method, boiled down:
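10nM CYP2C9 + 100uM Luciferin-H (=KM), 25mM KPO4; cpd 10 min 37C; NADPH regen, 60 min 37C; stop/detect with P450 Glo-Buffer 20 min; luminescence. Norm. to 57uM sulphaphenazole as full inhibition.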

A short description of assay [10]: NFAT Signaling Pathway (AID 444).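 Also: carbachol stimulus at about its EC50 of 1 µM final; % is scaled to controls: 0 for no effect and ±100 for the full control effect.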 The following applies: Jurkat NFAT-bla M1, carbachol, beta-lactamase ratio, 5 h; at 7.69 µM (top of the series) unless noted. The procedure, abridged:
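Jurkat cells with NFAT-driven β-lactamase reporter and co-expressed M1 receptor, stimulated with carbachol (final 1 uM, ~EC50), compound titration, 5 h at 37 °C. CCF4 loaded 1 h at RT; 460/530 nm ratio gave %activity and AC50.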

The target of assay [11] is Cytochrome P450 2D6 (Homo sapiens) (UniProt P10635). In words: qHTS Assay for Inhibitors and Substrates of Cytochrome P450 2D6 (AID 891; active = well fitted inhibition curve with a large enough effect; also: nearly all actives have a fitted effect of over 60% in size; also: potency is read from the fitted curve at half-maximal effect). The following applies: recombinant CYP2D6, luciferin-ME EGE luminescence; series mostly up to 11.4 µM. The method, boiled down: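 Luminescent read-out of luciferin formed by 5 nM human CYP2D6 demethylating 30 uM Luciferin-ME EGE (Km level) over 60 min at room temperature after NADPH regeneration addition. Data normalized to full inhibition by 1.43 uM quinidine.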

A number with no mark means an inactive call. Records with an inconclusive call do not appear. Active and inactive are the calls of the source. Unless noted, calls follow the shape of the dose curve; as a rule, active = well fitted curve in either direction with a large enough effect (not every such curve was filed as active); inconclusive = small, poorly fitted or top-dose-only effect, or another doubt; inactive = flat fitted curve, though single readings scatter.

Chain of Glucocorticoid receptor (Homo sapiens) (P04150 whole entry, looked up, the tested form may be a part): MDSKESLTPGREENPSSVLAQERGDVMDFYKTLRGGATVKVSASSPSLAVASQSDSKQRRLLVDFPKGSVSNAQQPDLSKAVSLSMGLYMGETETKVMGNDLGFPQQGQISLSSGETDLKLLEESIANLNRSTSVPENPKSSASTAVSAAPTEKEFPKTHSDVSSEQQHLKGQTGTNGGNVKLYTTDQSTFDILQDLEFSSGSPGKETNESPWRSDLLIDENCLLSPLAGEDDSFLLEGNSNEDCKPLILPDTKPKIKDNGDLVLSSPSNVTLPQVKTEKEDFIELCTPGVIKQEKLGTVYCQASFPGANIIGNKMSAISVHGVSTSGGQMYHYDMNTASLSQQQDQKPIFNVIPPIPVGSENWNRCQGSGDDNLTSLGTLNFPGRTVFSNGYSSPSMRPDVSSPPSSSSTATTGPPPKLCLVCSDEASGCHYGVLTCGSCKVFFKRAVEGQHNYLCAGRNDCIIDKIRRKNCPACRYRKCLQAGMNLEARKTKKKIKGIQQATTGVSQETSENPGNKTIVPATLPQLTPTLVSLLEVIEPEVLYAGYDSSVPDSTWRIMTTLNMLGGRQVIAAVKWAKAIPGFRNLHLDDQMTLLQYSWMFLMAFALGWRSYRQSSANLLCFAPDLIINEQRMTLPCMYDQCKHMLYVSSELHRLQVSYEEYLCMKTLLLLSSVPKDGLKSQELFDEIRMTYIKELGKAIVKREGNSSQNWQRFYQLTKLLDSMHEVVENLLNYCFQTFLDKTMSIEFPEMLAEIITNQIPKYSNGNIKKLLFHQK
Chain of 3',5'-cyclic-AMP phosphodiesterase 4B (Homo sapiens) (Q07343 whole entry, looked up): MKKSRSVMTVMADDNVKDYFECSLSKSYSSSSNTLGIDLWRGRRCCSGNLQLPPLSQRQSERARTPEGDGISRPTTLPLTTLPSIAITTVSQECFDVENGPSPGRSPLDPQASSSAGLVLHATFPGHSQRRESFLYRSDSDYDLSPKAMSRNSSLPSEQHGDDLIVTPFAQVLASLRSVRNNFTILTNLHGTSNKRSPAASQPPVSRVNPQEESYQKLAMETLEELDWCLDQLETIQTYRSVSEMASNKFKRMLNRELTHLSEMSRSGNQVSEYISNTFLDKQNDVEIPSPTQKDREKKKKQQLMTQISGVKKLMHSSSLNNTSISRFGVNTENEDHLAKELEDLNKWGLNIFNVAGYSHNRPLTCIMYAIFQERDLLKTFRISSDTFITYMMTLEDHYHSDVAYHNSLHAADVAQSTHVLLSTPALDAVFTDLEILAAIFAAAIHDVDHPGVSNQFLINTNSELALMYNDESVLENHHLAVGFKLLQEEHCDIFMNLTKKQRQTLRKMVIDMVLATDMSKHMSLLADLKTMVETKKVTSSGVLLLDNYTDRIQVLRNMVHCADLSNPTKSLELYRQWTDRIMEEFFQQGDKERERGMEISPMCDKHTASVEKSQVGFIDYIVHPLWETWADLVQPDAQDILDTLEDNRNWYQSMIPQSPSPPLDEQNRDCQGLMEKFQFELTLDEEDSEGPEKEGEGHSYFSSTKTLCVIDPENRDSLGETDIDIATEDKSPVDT
Chain of Lysosomal acid glucosylceramidase (Homo sapiens) (P04062 whole entry, looked up): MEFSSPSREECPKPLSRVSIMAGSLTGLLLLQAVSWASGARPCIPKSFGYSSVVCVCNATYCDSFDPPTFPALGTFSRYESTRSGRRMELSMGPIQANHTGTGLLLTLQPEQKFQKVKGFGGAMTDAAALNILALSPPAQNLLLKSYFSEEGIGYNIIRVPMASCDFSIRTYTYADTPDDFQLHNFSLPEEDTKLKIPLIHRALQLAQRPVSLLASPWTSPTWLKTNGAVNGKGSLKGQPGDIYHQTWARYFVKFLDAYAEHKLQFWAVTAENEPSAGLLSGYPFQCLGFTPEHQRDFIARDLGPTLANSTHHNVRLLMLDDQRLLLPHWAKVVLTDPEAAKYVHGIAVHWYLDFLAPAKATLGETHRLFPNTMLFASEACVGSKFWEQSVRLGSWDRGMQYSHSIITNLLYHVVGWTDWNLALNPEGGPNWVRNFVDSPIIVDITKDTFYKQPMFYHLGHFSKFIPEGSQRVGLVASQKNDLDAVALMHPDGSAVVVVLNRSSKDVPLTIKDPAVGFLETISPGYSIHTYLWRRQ
Chain of Cytochrome P450 1A2 (Homo sapiens) (P05177 whole entry, looked up): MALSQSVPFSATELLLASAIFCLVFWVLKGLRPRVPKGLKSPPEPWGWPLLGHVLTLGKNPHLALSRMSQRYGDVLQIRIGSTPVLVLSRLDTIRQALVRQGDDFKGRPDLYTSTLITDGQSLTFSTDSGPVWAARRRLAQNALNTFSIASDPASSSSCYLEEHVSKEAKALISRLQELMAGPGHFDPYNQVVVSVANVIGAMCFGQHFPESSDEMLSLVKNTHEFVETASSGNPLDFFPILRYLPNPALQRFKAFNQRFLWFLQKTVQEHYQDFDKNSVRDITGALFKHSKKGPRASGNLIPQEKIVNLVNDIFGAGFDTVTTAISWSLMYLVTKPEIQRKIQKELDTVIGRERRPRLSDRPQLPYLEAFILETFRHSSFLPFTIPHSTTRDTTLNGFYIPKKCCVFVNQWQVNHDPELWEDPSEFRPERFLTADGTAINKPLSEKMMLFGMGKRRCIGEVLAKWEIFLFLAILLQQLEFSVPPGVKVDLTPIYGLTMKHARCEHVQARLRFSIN
Chain of Cytochrome P450 2D6 (Homo sapiens) (P10635 whole entry, looked up): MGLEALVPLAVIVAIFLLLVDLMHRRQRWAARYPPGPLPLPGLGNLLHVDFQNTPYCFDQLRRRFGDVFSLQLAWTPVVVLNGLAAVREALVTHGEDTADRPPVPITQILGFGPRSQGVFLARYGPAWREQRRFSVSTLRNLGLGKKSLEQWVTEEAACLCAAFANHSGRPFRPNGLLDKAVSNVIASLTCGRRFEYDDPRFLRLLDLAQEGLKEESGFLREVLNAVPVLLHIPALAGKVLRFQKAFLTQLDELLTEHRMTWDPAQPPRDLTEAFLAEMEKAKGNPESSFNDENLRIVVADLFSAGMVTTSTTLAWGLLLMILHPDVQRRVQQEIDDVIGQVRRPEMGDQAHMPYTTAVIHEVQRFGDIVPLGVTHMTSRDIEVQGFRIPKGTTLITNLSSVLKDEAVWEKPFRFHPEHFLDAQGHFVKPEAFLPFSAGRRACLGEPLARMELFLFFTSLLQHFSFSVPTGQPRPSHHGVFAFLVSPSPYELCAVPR
Chain of Cytochrome P450 2C9 (Homo sapiens) (P11712 whole entry, looked up): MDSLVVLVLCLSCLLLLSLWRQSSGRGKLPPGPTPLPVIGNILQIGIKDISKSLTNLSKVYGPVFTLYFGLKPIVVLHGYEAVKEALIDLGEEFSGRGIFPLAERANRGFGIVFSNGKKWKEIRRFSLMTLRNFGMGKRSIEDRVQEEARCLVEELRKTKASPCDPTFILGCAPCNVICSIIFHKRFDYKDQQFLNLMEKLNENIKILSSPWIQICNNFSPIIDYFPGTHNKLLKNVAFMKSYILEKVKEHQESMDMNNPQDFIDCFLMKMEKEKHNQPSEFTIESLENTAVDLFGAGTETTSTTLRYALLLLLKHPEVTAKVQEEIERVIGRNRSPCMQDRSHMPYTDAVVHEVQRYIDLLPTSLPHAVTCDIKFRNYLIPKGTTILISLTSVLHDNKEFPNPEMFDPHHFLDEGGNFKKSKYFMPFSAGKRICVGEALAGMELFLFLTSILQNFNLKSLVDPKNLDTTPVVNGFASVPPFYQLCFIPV

Take `C1C[C@@H]2CN(CCCN3CCOCC3)[C@@H](C1)O2`: the figures for the Potency in [1], in assay [5] and in [6] were greater than 11.4 µM, greater than 46 µM and greater than 9.22 µM, respectively. Also, the activity change, negative = inhibition in assay [2] is -6.14%; in assay [7] it was 4.78% [at 11.4 µM]. In assay [3], the Potency entry is “inactive”. In addition, in [4], the activity, negative = inhibition is 11.7%. In addition, the outcome in [8] was inactive.

Take `O=C(O)C(O)(c1ccc(-c2ccccc2)cc1)c1ccc(-c2ccccc2)cc1`: the Potency in assay [1] was greater than 11.4 µM; in assay [5], greater than 46 µM; in assay [6], greater than 9.22 µM; in assay [9] it was 3.16 µM (active). Besides, the activity change, negative = inhibition in assay [2] was -25.7%; in assay [7], 1.15% [at 11.4 µM]. The Potency result in assay [3] was “inactive”. Moreover, the activity, negative = inhibition in assay [4] was -5.5%. The call in assay [8] was inactive.

Consider `CC(C)CC(=O)C[C@H](O)C(Cl)(Cl)Cl`, for which the Potency in [1] was greater than 11.4 µM; in [5] it was greater than 46 µM. Moreover, the activity change, negative = inhibition in [2] was 3.65%; in [10], -9%; in [7], 5.57% [at 11.4 µM]. The Potency entry in [3] is “inactive”. Moreover, the activity, negative = inhibition in assay [4] was -1.91%. For the same compound, in assay [8], the result was inactive.

As to `COc1cc(CCN)c(OC)c(OC)c1`, the Potency is greater than 11.4 µM in [1], 3.16 µM (active) in [3], greater than 46 µM in assay [5] and greater than 9.22 µM in [6]. Besides, the activity change, negative = inhibition is 7.8% in assay [2] and 4.46% [at 11.4 µM] in [7]. The activity, negative = inhibition in [4] was -3.83%. In addition, the call in assay [8] was inactive.

For `COc1cc2ccccc2c2cc([N+](=O)[O-])oc12`, the Potency was greater than 11.4 µM in [1], 0.126 µM (active) in assay [3], greater than 46 µM in assay [5] and greater than 9.22 µM in assay [6]. Besides, the activity change, negative = inhibition is 3.54% in assay [2] and 16.5% [at 11.4 µM] in assay [7]. Besides, the activity, negative = inhibition in assay [4] was 16.1%. For the same compound, the outcome in [8] was inactive.

As for `CO[C@@H]([CH2][Hg])CN1C(=O)c2ccccc2S1(=O)=O.Cn1c(=O)c2nc[nH]c2n(C)c1=O`, the Potency in assay [1] is 1.86 µM (active). Besides, the activity change, negative = inhibition in [2] is 12.7%; in assay [3], -22% [at 2.29 µM]; in [10], -3.51%; in assay [7] it was -0.0716% [at 11.4 µM]. Besides, the activity, negative = inhibition in assay [4] was 6.13%. Further, the result in [8] was inactive. Moreover, the Potency result in assay [11] was “inactive”.

`Cn1c(=O)c2[nH]cnc2n(C)c1=O.[CH2-][C@H](Cc1cccc2cc(C(=O)O)c(=O)oc12)OC.[Hg].[OH-]`: the Potency in [1] is 4.43 µM (active). For the same compound, the activity change, negative = inhibition in [2] was -5.03%; in assay [10], 6.5%; in assay [7] it was -0.539% [at 11.4 µM]. In assay [3], the Potency entry was “inactive”. The activity, negative = inhibition in assay [4] was 14%. Also, the result in assay [8] was inactive.

`CC(C)[C@]1(O)[C@@H](OC(=O)c2ccc[nH]2)[C@]2(O)[C@@]3(C)C[C@@]4(O)O[C@@]5([C@H](O)[C@@H](C)CC[C@]35O)[C@]2(O)[C@]41C`: the figures for the Potency in assay [1], in [5] and in assay [6] were greater than 11.4 µM, greater than 46 µM and greater than 9.22 µM, respectively. In addition, the figures for the activity change, negative = inhibition in [2], in assay [3] and in assay [7] were 3.13%, -17.2% [at 2.29 µM] and 0.163% [at 11.4 µM], respectively. Also, the activity, negative = inhibition in assay [4] was -4.77%. The result in assay [8] was inactive.

Regarding `O=C(CCN1CC2CCC(CC2)C1)c1cccs1`, the Potency in [1] was greater than 11.4 µM; in [3], 5.01 µM (active); in assay [5], greater than 46 µM; in assay [6], greater than 9.22 µM; in [11], 2 µM (active). Further, the activity change, negative = inhibition in assay [2] is 17.2%; in assay [7], 0.402% [at 11.4 µM]. For the same compound, the activity, negative = inhibition in assay [4] is 1.61%. Besides, the result in assay [8] was inactive.

For the compound `CC1=C2C(=O)[C@@H]3[C@@H](CC=C4C[C@@H](O)CC[C@@]43C)[C@H]2CC[C@@]12O[C@H]1C[C@H](C)CN[C@H]1[C@@H]2C`, the Potency is greater than 11.4 µM in [1], greater than 46 µM in assay [5] and greater than 9.22 µM in assay [6]. The activity change, negative = inhibition is 1.78% in assay [2] and 0.541% [at 11.4 µM] in [7]. The Potency entry in assay [3] is “inactive”. Moreover, the activity, negative = inhibition in assay [4] was 0.17%. For the same compound, the compound was called inactive in assay [8].

`CC(=O)O/C(=C1/C[C@H]2[C@@H]3CC=C4C[C@@H](OC(C)=O)CC[C@]4(C)[C@@H]3CC[C@]2(C)C1=O)C(F)(F)F`: the Potency is greater than 11.4 µM in assay [1], 5.01 µM (active) in assay [3], greater than 46 µM in assay [5] and greater than 9.22 µM in assay [6]. Further, the activity change, negative = inhibition in assay [2] is -23.8%; in assay [7], -0.565% [at 11.4 µM]. The activity, negative = inhibition in assay [4] is -16.9%. Besides, in assay [8], the compound was called inactive.

As for `O=C(O)/C=C\c1ccc[c]([Sb](=[O])([OH])[OH])c1`, the Potency in [1] was greater than 11.4 µM; in assay [5] it was greater than 46 µM; in assay [6], greater than 9.22 µM. The activity change, negative = inhibition in assay [2] was -8.12%; in [3] it was -9.5% [at 2.29 µM]; in assay [7], 3.13% [at 11.4 µM]. Also, in assay [4], the activity, negative = inhibition was -20.4%. The call in [8] was inactive.
